Measured values reported in PubChem BioAssay AID504329 (Southern Research Specialized Biocontainment Screening …, 2011).
Hit rate of the full screen: of about 340,000 compounds, about 1,000 (0.29%) were called active. Cut-off read from the data, not from the text of the source: inconclusive = inhibition above about 27% without an active follow-up result; inactive = below that. Not all results are given here. Measured potencies and affinities stand elsewhere.

Test: H1N1 influenza NS1A inhibitors, functional cell based assay (AID 504329)
Details: percent inhibition, at 12.5 µM, stronger effect = higher value

Row | SMILES | inhibition
1 | COc1ccccc1Oc1c(C)oc2c(CN(C)C)c(O)ccc2c1=O | 12.9% (inactive)
2 | COc1ccc(N/N=C(\C#N)C(=N)N2CCOCC2)cc1 | 0.407% (inactive)
3 | Cc1[nH]c(=O)[nH]c(=O)c1CSCC(=O)OCC(=O)Nc1ccccn1 | -14.1% (inactive)
4 | O=C(CCCC(=O)OCC(=O)NC1CCCC1)Nc1ccccn1 | -6.66% (inactive)
5 | CCOC(=O)CCCCC(=O)c1[nH]c(=O)[nH]c1CSCCO | 12.6% (inactive)
6 | CCCCSCc1[nH]c(=O)[nH]c1C(=O)CCCCC(=O)OCC | 1.07% (inactive)
7 | O=C(CP(=O)(O)CC(=O)c1ccccc1)c1ccccc1 | 5.59% (inactive)
8 | O=C1c2cccnc2C(=O)N1CNc1ccc(Cl)cc1 | 3.28% (inactive)
9 | COc1cccc(C(=O)NCCS(=O)(=O)NCc2cccnc2)c1 | -2.08% (inactive)
10 | CC(C)CCNC(=O)C(CC(C)C)N(Cc1ccc2c(c1)OCO2)C(=O)c1snc(C(N)=O)c1N (centres undefined) | 6.77% (inactive)
11 | C=CCC1(C#N)C(SC)=NC2=C(C(=O)CC(C)(C)C2)C1c1ccc(Br)cc1 (centres undefined) | -5.14% (inactive)
12 | O=C(CN1C(=O)COc2ccccc21)Nc1ccc2c(c1)OCCO2 | 0.43% (inactive)
13 | O=C(CN1C(=O)COc2ccccc21)Nc1ccccc1F | 2.27% (inactive)
14 | CCOC(=O)c1sc(NC(=O)CNCc2cccnc2)c(C(=O)OCC)c1C | -2.69% (inactive)
15 | CCOC(=O)c1c(NC(=O)COC(=O)c2ccccn2)sc(C(=O)N(C)C)c1C | -8.42% (inactive)
16 | COCCN(C(=O)c1csnn1)C(C(=O)NC1CCCCC1)c1ccccc1F (centres undefined) | -4.23% (inactive)
17 | CCCSc1ccc([C@H]2N[C@@](C)(C(=O)OC)[C@H]3C(=O)N(C)C(=O)[C@@H]23)cc1 | 6.02% (inactive)
18 | COC(=O)c1cc2cc(NS(=O)(=O)c3ccc(C)cc3)ccc2s1 | -3.1% (inactive)
19 | O=C(N=Nc1c(O)[nH]c2ccccc12)c1ccc(CN2CCOCC2)cc1 | 7.41% (inactive)
20 | NC(=S)N=Nc1c(O)[nH]c2ccccc12 | 14.1% (inactive)
21 | N=C(N)N=Nc1c(O)[nH]c2ccc(Br)cc12 | -0.68% (inactive)
22 | Oc1[nH]c2ccc(Br)cc2c1N=NC(=S)Nc1ccc(F)cc1 | -7.69% (inactive)

Row | SMILES | inhibition
23 | Cc1ccc(N(CC(=O)NC2CCCCC2)C(=O)CNC(=O)c2ccco2)cc1C | 7.87% (inactive)
24 | CC(C)c1ccc(C(=O)OCC(=O)NC2CCCC2)cc1 | 1.66% (inactive)
25 | CCOc1ccc(N2CC(O)(c3cccs3)[N+]3=C2CCCC3)cc1 (centres undefined) | 2.37% (inactive)
26 | COc1ccccc1C(=O)NC(CCSC)C(=O)NCc1ccncc1 (centres undefined) | -4.75% (inactive)
27 | CCc1cc2c(=O)oc(-c3ccc(F)cc3)nc2s1 | -6.8% (inactive)
28 | COC(=O)C1CC2=C(CCC2=O)N(c2ccccc2)C1=O (centres undefined) | -7.88% (inactive)
29 | Cc1ccc(S(=O)(=O)N(C)C)cc1NC(=O)COC(=O)/C(=C/c1ccc(F)cc1)c1cccs1 | -0.58% (inactive)
30 | O=C1/C(=C/c2ccccc2)Nc2ccccc21 | 14.7% (inactive)
31 | O=C1Nc2ccccc2C1=O | 0.1% (inactive)
32 | O=C(COC(=O)CN1C(=O)COc2ccccc21)NCc1ccc(F)cc1 | -6.84% (inactive)
33 | COc1ccc(CN(C)CC(=O)Nc2sc3c(c2C#N)CCC3)c(OC)c1 | -1.01% (inactive)
34 | CCc1ccc(NSc2ccccc2[N+](=O)[O-])cc1 | 28.4% (inactive)
35 | O=[N+]([O-])c1nn(-c2ccccc2)[n+]([O-])c1N1CCN(c2ccccc2F)CC1 | 2.62% (inactive)
36 | CC(=O)c1ccc(NC(=S)Nc2ccc(Br)c(Cl)c2)cc1 | -4.9% (inactive)
37 | CC(=O)N(C)c1ccc(N=C2C(=O)Nc3ccccc32)cc1 | 3.21% (inactive)
38 | Cc1ccc(N=C2C(=O)Nc3ccccc32)cc1 | -4.95% (inactive)
39 | C=CCn1c(SCC(=O)N(C)C)nc2cc(C(=O)O)ccc2c1=O | -7.19% (inactive)
40 | C=CCn1c(Sc2ccccc2)nc2c1c(=O)[nH]c(=O)n2C | -6.06% (inactive)
41 | COc1ccc([C@H]2CC(=O)C=C(c3ccc(O)cc3)C2)cc1OC | -4.89% (inactive)
42 | CN(C)c1ccc(/C=N/N2C(=O)c3ccccc3C2=O)cc1 | -9.49% (inactive)
43 | CN(C)c1ccc(C(=O)NN2C(=O)c3ccccc3C2=O)cc1 | -1.57% (inactive)
44 | CCc1ccc(-c2cc(C)no2)cc1S(=O)(=O)Nc1cc(C)on1 | 1.29% (inactive)

Row | SMILES | inhibition
45 | Cc1ccccc1-c1nc(CS(=O)CC(=O)NCCN2CCOCC2)c(C)o1 (centres undefined) | -1.58% (inactive)
46 | Nc1ccccc1N=Nc1ccccc1N | 18.4% (inactive)
47 | CC(C)(C)C1=CC(O)(c2ccccc2)C=C(C(C)(C)C)C1=O | -2.37% (inactive)
48 | COc1cccc(NC(=O)COC(=O)c2ccco2)c1 | 7.2% (inactive)
49 | CCOc1cccc(CNCCCSc2ncccn2)c1 | 1.33% (inactive)
50 | O=C1c2ccccc2C(=O)c2c1ccc(O)c2O | 17.2% (inactive)
51 | O=C(O)c1cccc2cccc(-c3c4ccc(=O)c(O)c-4oc4c(O)c(O)ccc34)c12 | 13% (inactive)
52 | Cc1ccc(OCCNC(=O)C2CC(=O)N(Cc3ccccc3)C2)cc1 (centres undefined) | 4.88% (inactive)
53 | CC1CCN(S(=O)(=O)c2ccccc2[N+](=O)[O-])CC1 | 16.9% (inactive)
54 | CC1CCN(CC(O)COc2ccc(-c3ccccc3)cc2)CC1 (centres undefined) | 19.9% (inactive)
55 | CN1CCN(c2ccc(N)c(N3CCN(C)CC3)c2)CC1 | 17.9% (inactive)
56 | Cc1nn(-c2cc(N3CCCCC3)ccc2N)c(=O)c2ccccc12 | 2.92% (inactive)
57 | O=C(C[C@@H]1C/C=C\C[C@@H](Cc2ccc(F)cc2)C(=O)OCCNC1=O)NCCO | 0.47% (inactive)
58 | O=C1Nc2ccc(Br)cc2C12OCCO2 | -14.6% (inactive)
59 | CCOc1ccc(C(=O)NCc2ccc3c(c2)OCO3)cc1OCC | -1.8% (inactive)
60 | O=C(COC(=O)c1ccc[nH]c1=O)NC1CCCCCCC1 | -1.92% (inactive)
61 | Cc1ccc(/C=N/Nc2ccc3c(C(F)(F)F)cc(C(F)(F)F)nc3n2)cc1 | -11.1% (inactive)
62 | N#CC(c1cccc(Cl)c1)c1ccc2c(C(F)(F)F)cc(C(F)(F)F)nc2n1 (centres undefined) | 20.9% (inactive)
63 | N#CC(c1ccc(Cl)cc1)c1ccc2c(C(F)(F)F)cc(C(F)(F)F)nc2n1 (centres undefined) | 21.3% (inactive)
64 | FC(F)(F)c1cc(C(F)(F)F)c2ccc(Oc3ccccc3)nc2n1 | -1.17% (inactive)
